# How the values were obtained:
# Experiment in all cases: protein-binding microarray (PBM); PBM: ~300 nM protein, 6 mM HEPES pH 7.8, 80 mM KCl, 0.5 mM EDTA, 0.5 mM EGTA, 6% glycerol, 35 ng/ul poly-dIdC, 1% milk, 1 h, room temperature; Ap Aiptasia and Nv Nematostella (sea anemones) / Co Capsaspora / Aq Amphimedon (sponge) / Dm Drosophila / Hu human; RHD is the Rel homology domain; high values mean tight binding
# Settings in all cases: dsDNA, one strand shown
# GST-Ap-NF-kB RHD = molecular target: T1, GST-Ap-NF-kB RHD (Exaiptasia pallida (Aiptasia), UniProt A0A913YAJ5 2-422)
# T1 sequence: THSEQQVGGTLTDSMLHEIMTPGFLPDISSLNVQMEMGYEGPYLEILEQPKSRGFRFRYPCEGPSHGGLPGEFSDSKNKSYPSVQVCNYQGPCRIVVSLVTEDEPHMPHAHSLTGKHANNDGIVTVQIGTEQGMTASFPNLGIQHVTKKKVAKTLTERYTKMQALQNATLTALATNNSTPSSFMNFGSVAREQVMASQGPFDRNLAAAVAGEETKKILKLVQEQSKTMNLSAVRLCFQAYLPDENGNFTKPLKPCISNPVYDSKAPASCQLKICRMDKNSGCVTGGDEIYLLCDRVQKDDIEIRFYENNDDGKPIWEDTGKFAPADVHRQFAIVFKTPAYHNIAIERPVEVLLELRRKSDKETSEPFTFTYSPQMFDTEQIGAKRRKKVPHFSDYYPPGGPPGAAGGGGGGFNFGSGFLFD
# [1] = molecular target: T2, GST-Nv-NF-kB (Cys allele) (Nematostella vectensis, UniProt E5G601 2-411)
# T2 sequence: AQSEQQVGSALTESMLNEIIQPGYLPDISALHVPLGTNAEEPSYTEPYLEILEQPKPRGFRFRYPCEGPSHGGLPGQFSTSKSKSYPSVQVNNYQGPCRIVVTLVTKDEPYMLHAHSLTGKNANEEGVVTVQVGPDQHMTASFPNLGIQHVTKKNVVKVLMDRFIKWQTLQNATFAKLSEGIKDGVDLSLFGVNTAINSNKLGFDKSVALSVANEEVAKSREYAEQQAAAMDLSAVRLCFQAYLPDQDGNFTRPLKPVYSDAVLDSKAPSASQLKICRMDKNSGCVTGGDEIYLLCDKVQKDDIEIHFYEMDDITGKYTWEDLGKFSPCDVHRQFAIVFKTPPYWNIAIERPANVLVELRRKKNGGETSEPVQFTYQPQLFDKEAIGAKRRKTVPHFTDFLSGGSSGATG
# GST-Co-NF-kB = molecular target: T3, GST-Co-NF-kB (Capsaspora owczarzaki, UniProt F1ARL5 200-546)
# T3 sequence: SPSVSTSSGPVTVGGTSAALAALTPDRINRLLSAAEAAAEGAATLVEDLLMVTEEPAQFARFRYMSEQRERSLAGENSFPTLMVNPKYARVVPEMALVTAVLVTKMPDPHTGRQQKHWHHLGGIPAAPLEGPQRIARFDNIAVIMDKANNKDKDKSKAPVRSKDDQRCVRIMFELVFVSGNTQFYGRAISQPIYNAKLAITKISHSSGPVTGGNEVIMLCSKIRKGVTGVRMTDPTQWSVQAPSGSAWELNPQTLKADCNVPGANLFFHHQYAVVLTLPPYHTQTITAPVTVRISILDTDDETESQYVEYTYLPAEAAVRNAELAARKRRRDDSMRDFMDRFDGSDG
# GST-Dm-Relish = molecular target: T4, GST-Dm-Relish (Drosophila melanogaster, UniProt Q94527 99-473)
# T4 sequence: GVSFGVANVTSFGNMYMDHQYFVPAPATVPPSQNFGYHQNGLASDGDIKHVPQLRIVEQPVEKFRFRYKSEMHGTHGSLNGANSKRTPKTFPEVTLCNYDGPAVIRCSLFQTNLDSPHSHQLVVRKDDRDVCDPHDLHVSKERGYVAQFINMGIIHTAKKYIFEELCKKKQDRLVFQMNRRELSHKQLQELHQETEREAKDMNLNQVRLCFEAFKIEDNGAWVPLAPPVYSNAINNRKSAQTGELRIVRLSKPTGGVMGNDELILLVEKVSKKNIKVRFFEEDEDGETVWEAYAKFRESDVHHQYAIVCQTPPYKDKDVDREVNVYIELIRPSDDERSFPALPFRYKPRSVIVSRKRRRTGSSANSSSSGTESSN
# GST-Aq-NF-kB = molecular target: T5, GST-Aq-NF-kB (Amphimedon queenslandica, UniProt A9Y5G7 2-389)
# T5 sequence: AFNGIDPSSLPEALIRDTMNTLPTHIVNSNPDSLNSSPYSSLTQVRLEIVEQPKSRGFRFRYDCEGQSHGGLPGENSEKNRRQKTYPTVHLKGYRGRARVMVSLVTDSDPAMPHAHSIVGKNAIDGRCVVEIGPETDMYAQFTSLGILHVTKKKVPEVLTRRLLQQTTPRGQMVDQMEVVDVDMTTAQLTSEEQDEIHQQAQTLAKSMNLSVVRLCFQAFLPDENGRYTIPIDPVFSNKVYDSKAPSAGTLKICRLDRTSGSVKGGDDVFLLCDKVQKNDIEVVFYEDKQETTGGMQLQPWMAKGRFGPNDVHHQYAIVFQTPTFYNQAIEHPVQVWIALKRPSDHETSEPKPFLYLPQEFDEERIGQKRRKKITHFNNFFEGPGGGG
Sequence,binding signal (GST-Ap-NF-kB RHD),binding signal [1],binding signal (GST-Co-NF-kB),binding signal (GST-Dm-Relish),binding signal (GST-Aq-NF-kB)
CCGATTAACATCACCTTCCCCCCTGATGTTAATCGGGTCTTGATTCGCTTGACGCTGCTG,4.15 z-score,4.07 z-score,7.1 z-score,3.79 z-score,4.32 z-score
CCGATTAACATCAAATTCCCGTATGATGTTAATCGGGTCTTGATTCGCTTGACGCTGCTG,2.44 z-score,4.38 z-score,2.65 z-score,3.19 z-score,3.72 z-score
CCGATTAACATCAGGAGATTCCCTGATGTTAATCGGGTCTTGATTCGCTTGACGCTGCTG,3.76 z-score,5.47 z-score,2.78 z-score,4.79 z-score,7.56 z-score
CCGATTAACATCAGGGAGATTTGTGATGTTAATCGGGTCTTGATTCGCTTGACGCTGCTG,3.21 z-score,4.56 z-score,2.54 z-score,1.8 z-score,4.63 z-score
CCGATTAACATCAGTAATTCCCATGATGTTAATCGGGTCTTGATTCGCTTGACGCTGCTG,4.02 z-score,4.3 z-score,5.42 z-score,7.23 z-score,4.24 z-score
CCGATTAACATCAGGGAGCTCCCTGATGTTAATCGGGTCTTGATTCGCTTGACGCTGCTG,4.49 z-score,3.24 z-score,1.46 z-score,3.76 z-score,6.36 z-score
CCGATTAACATCAGGCCATCCCCTGATGTTAATCGGGTCTTGATTCGCTTGACGCTGCTG,3.87 z-score,4.02 z-score,1.22 z-score,7.89 z-score,5.6 z-score
CCGATTAACATCAGGGAATTACATGATGTTAATCGGGTCTTGATTCGCTTGACGCTGCTG,4.01 z-score,5.15 z-score,4.3 z-score,8.99 z-score,4.92 z-score
CCGATTAACATCAAGTACCCCCCTGATGTTAATCGGGTCTTGATTCGCTTGACGCTGCTG,5.57 z-score,3.68 z-score,4.81 z-score,4.13 z-score,3.99 z-score
CCGATTAACATCAGGCACTCCCCTGATGTTAATCGGGTCTTGATTCGCTTGACGCTGCTG,4.75 z-score,3.18 z-score,2.45 z-score,3.63 z-score,4.71 z-score
CCGATTAACATCAACTCCCCCCCTGATGTTAATCGGGTCTTGATTCGCTTGACGCTGCTG,6.64 z-score,4.56 z-score,7.71 z-score,5.06 z-score,5.08 z-score
CCGATTAACATCAATCGTCCCCCTGATGTTAATCGGGTCTTGATTCGCTTGACGCTGCTG,5.15 z-score,4.15 z-score,6.83 z-score,2.93 z-score,4.81 z-score
CCGATTAACATCAAAAAGGGAAATGATGTTAATCGGGTCTTGATTCGCTTGACGCTGCTG,2.59 z-score,5.91 z-score,1.33 z-score,1.31 z-score,4.54 z-score
CCGATTAACATCACGGATTTCCCTGATGTTAATCGGGTCTTGATTCGCTTGACGCTGCTG,3.73 z-score,5.2 z-score,3.28 z-score,5.3 z-score,5.69 z-score
CCGATTAACATCAAATTCCCAGATGATGTTAATCGGGTCTTGATTCGCTTGACGCTGCTG,2.43 z-score,3.57 z-score,3.87 z-score,3.52 z-score,2.42 z-score
CCGATTAACATCAGAAATTCCCATGATGTTAATCGGGTCTTGATTCGCTTGACGCTGCTG,4.5 z-score,6.44 z-score,4.07 z-score,5.05 z-score,4.99 z-score
CCGATTAACATCAGGAAAACCCATGATGTTAATCGGGTCTTGATTCGCTTGACGCTGCTG,2.63 z-score,2.25 z-score,,4.78 z-score,4.02 z-score
CCGATTAACATCAGGGATTCCACTGATGTTAATCGGGTCTTGATTCGCTTGACGCTGCTG,2.72 z-score,1.75 z-score,,6.88 z-score,4.11 z-score
CCGATTAACATCAGGACAGTCCCTGATGTTAATCGGGTCTTGATTCGCTTGACGCTGCTG,4.92 z-score,5.23 z-score,,3.04 z-score,7.13 z-score
CCGATTAACATCAGGAAACTACCTGATGTTAATCGGGTCTTGATTCGCTTGACGCTGCTG,1.63 z-score,2.51 z-score,,4.48 z-score,4.72 z-score
CCGATTAACATCAGGGATTTACCTGATGTTAATCGGGTCTTGATTCGCTTGACGCTGCTG,4.76 z-score,5.65 z-score,,9.23 z-score,6.8 z-score
CCGATTAACATCAGGGAAGCACCTGATGTTAATCGGGTCTTGATTCGCTTGACGCTGCTG,4.67 z-score,5.46 z-score,,9.38 z-score,6.3 z-score
CCGATTAACATCAGGGACCGCCCTGATGTTAATCGGGTCTTGATTCGCTTGACGCTGCTG,4.16 z-score,3.55 z-score,,1.91 z-score,6.48 z-score
CCGATTAACATCAGGAATCACCCTGATGTTAATCGGGTCTTGATTCGCTTGACGCTGCTG,2.46 z-score,2.05 z-score,,7.17 z-score,4.82 z-score
CCGATTAACATCAGGTATTTTTATGATGTTAATCGGGTCTTGATTCGCTTGACGCTGCTG,1.27 z-score,2.01 z-score,,3.8 z-score,2.77 z-score
CCGATTAACATCACGGAAAACCCTGATGTTAATCGGGTCTTGATTCGCTTGACGCTGCTG,2.23 z-score,2.07 z-score,,3.69 z-score,4.81 z-score
CCGATTAACATCAGGGAGCTACCTGATGTTAATCGGGTCTTGATTCGCTTGACGCTGCTG,2.89 z-score,1.88 z-score,,1.02 z-score,3.21 z-score
